MCF10A rerep – inducers of DNA re-replication in MCF 10A breast cells | MCF 10A DNA re-replication, Hoechst nuclear intensity, 48 h | Potency, µM (top dose mostly 46.1 µM), without a hit: at the highest dose activity, positive = re-replication, usual class: activators | hit rate 2.9% among 350,000 | AID 624296; further: % of control where 0% means no effect; nearly all actives have a fitted effect of over 50% in size
ELG1 DNA repair – blocks ELG1-dependent DNA repair in HEK293T cells; AID 504467; hit rate 2.3% among 330,000; HEK293T ELG1-luciferase reporter, luminescence, 16 h; DNA damage induced by 5-fluorouridine; Potency, µM (top dose mostly 46.1 µM), for inactives: top-dose activity change, negative = inhibition, hits mostly inhibitors; further: on the % scale 0 is the no-effect control and ±100 the full control effect; nearly all actives have a fitted effect of over 55% in size
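Reporter activity after DNA damage by 5-fluorouridine is monitored. Compound-treated cells incubate 16 hr at 37 °C, then ONE-Glo is added for 30 min before luminescence reading.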
Gal4-VP16 FLuc – inhibits Gal4-VP16 luciferase reporter, ROR gamma counter-screen; AID 2546; Potency, µM (doses to about 53.6 µM), for the others: at the highest dose activity, negative = inhibition, most hits filed as inhibitors; Drosophila S2 Gal4-VP16 UAS-luciferase, luminescence, 20 h; hit rate 3.5% among 310,000;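 further: Gal4-VP16 expression switched on by copper sulfate through the metallothionein promoter; on the % scale 0 is the no-effect control and ±100 the full control effect; nearly all actives have a fitted effect of over 50% in size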
RORgamma inh – inhibitors of mouse ROR gamma transcriptional activity | AID 2551 | hit rate 5.4% among 310,000 | Drosophila S2 Gal4-RORgamma UAS-luciferase reporter, 20 h | P51450 | Potency, µM (top dose mostly 53.6 µM), inactives show at the top dose activity change, negative = inhibition, usual class: inhibitors; further: on the % scale 0 is the no-effect control and ±100 the full control effect; nearly all actives have a fitted effect of over 60% in size
Target sequence (P51450 whole entry, looked up, the tested form may be a part): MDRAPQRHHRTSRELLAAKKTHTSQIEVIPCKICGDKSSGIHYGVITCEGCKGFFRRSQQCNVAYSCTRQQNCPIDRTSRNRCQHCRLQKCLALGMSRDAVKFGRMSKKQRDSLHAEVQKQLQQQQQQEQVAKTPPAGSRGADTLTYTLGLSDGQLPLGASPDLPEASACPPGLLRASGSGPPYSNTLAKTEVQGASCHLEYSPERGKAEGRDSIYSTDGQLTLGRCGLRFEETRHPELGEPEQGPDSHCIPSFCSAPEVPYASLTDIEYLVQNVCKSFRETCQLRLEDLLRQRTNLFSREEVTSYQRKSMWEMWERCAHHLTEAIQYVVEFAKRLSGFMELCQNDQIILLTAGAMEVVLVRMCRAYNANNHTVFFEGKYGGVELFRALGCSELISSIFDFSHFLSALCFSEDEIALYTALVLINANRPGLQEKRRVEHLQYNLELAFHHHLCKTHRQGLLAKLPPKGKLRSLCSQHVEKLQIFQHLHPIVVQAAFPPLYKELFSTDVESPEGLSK
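In this cell-based reporter format, copper sulfate (700 uM final) drives Gal4–ROR gamma fusion expression from a metallothionein promoter in Drosophila Schneider cells; compounds preincubated 1 hr, reporter read after 20 hr at ambient temperature.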
SW480 rereplic – inducers of DNA re-replication in SW480 colon cancer cells | SW480 DNA re-replication, Hoechst DNA content imaging, 48 h | hit rate 1.8% among 340,000 | Potency, µM (series often up to 46.1 µM), for inactives: top-dose re-replication activation, most hits filed as activators | AID 624297; further: % of control where 0% means no effect; nearly all actives have a fitted effect of over 55% in size
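First, 250 cells per well were seeded. Next, compound or vehicle (23 nL) was pinned in, plates sat 48 hr at 37 C. Finally Hoechst was added for 40 min before fluorescence scanning.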
Active calls of the source: *; ? = inconclusive; . = no result shown. An excerpt weighted towards active compounds, which were near 10% of everything screened. The call rests on the fitted dose curve; in most records, active means well fitted curve in the direction sought with a large enough effect; inconclusive means small, poorly fitted or top-dose-only effect, or another doubt; inactive means no such curve, though single readings can be large; an effect the other way counts as inactive or inconclusive. Potency means the concentration at half of the fitted maximal effect.

SMILES | MCF10A rerep | ELG1 DNA repair | Gal4-VP16 FLuc | RORgamma inh | SW480 rereplic
Cn1c2c(c(=O)c3ccccc31)C[C@@H](O)C(C)(C)O2 | . | . | -5% | 1% | .
O=C(NNc1nc(-c2ccc(Cl)cc2)cs1)c1ccco1 | ? | ? | 5µM* | 4µM* | ?
CCCCC[n+]1ccn(C2=C([O-])c3ccccc3C(=O)/C2=N\S(=O)(=O)c2ccc(Br)cc2)c1 | 21% | ? | -3% | -18% | ?
COc1ccc(C)cc1-n1c(C)cc(C=O)c1C | -2% | 7% | 1% | -8% | 10%
Cc1cc(N2CCN(S(=O)(=O)c3ccc(Cl)c(Cl)c3)CC2)c2ccccc2n1 | ? | ? | -4% | 0% | 7%
CCN1CCN(c2nc(-c3ccccn3)nc3ccccc23)CC1 | 6% | ? | -7% | 2% | ?
O=C(CSc1nncs1)Nc1nnc(-c2ccccc2)o1 | 3% | 16% | ? | 11µM* | -8%
CC1=Nc2cccc3cccc(c23)N1 | 8% | -7% | -20% | 13µM* | 12%
Cc1cccc(NC(=O)c2cc(S(=O)(=O)N(C)c3ccc(F)cc3)ccc2Cl)n1 | ? | ? | . | . | 2%
CN(c1ccc(C(=O)Nc2ccc(F)cc2F)cc1)S(=O)(=O)c1ccccc1 | ? | 15µM* | -7% | 30% | ?
O=C(Nc1ccc(F)c(Cl)c1)C1CC(=O)n2c(nc3ccccc32)N1 (configuration not stated) | -3% | -4% | ? | 3.5µM* | -1%
CCN(CC)S(=O)(=O)c1ccc(Cl)c(NC(=O)CSc2nnc(-c3cccs3)o2)c1 | 1% | 1% | -5% | 3% | -1%
CC(C)[n+]1ccn(C2=C([O-])c3ccccc3C(=O)/C2=N\S(=O)(=O)c2ccccc2)c1 | 5% | 23µM* | ? | -38% | ?
Cc1ccc(C)c(S(=O)(=O)N2CCCC2CNC(=O)C(=O)NCc2cccs2)c1 (configuration not stated) | 22% | -9% | . | . | -567%
Cc1ccc(C2(C)NC(=O)N(CC(=O)NCCN3C(=O)S/C(=C\c4cccnc4)C3=O)C2=O)cc1 (configuration not stated) | 40% | . | . | . | 5.8µM*
CCCCC(=O)N1C/C=C\C(c2ccc(OC)cc2)N(Cc2ccc(F)cc2)C(=O)[C@H]1Cc1ccccc1 (some centres not stated) | ? | ? | ? | ? | 3.7µM*
COc1ccc(-c2cc(-c3cc(C)ccc3O)[nH]n2)cc1 | 18µM* | ? | ? | 4µM* | ?
O=C1C=CC(=O)N1N(c1ccccc1)c1ccccc1 | 5.2µM* | ? | ? | -43% | ?
CCC[n+]1c2ccccc2cc2ccccc21 | 13µM* | 23µM* | -25% | -19% | 12µM*
CC(=O)Nc1ccc(NC(=S)NC(=O)C2CCCC2)cc1 | 3% | 1% | 0% | 15% | -8%
CCCN(CCC)C(=O)C(c1ccccc1)C1(O)CCCCC1 (configuration not stated) | -3% | . | . | . | -5%
O=C(NC(=S)NCc1ccccc1)C1CC1 | 1% | 5% | ? | 6.3µM* | 2%
COc1cc2sc3ccc(C#CC4(O)CCCCC4)cc3c(=O)c2cc1OC | 9.2µM* | . | . | . | ?
Cc1ccc(NC(=S)NNC(=O)Cn2nc(C(F)F)cc2C(F)F)cc1 | -3% | -2% | -25% | 2.2µM* | 1%
C=CCn1c(C(O)c2ccccc2)nc2ccccc21 (configuration not stated) | 1% | 3% | 6% | 1% | -5%
CC(C)(C)SCCNC(=O)/C=C/c1ccc(F)cc1 | -5% | ? | -11% | 31% | 4%
CC(c1ccccc1)N1CC(C(=O)Nc2nccs2)CC1=O (configuration not stated) | -15% | 2% | 4% | 3% | -12%
CN(C)CCCN(C(=O)c1ccc2c(c1)CCCC2)c1nc2ccc(F)cc2s1 | ? | 11% | ? | ? | ?
N#CCc1ccc(NC(=O)c2ccc(S(=O)(=O)N3CCCC3)cc2)cc1 | 30% | 21µM* | -1% | ? | -8%
Cc1ccc(S(=O)(=O)NCc2ccncc2)cc1 | ? | ? | 7.9µM* | -15% | ?
